Assay [1] can be described thus: qHTS assay to test for compound auto fluorescence at 535 nm (green) in HEK293 cells (AID 720680).
The nature of assay [2]: qHTS assay to test for compound auto fluorescence at 460 nm (blue) in HEK293 cell free culture (AID 720681). In outline:
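Compounds were added to cell-free DMEM with 10% FBS and fluorescence read directly. The blue channel used 405 nm excitation and 460 nm emission, with triamterene as the reference fluorophore.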

A short description of assay [3]: qHTS assay to test for compound auto fluorescence at 535 nm (green) in HEK293 cell free culture (AID 720682). Put shortly: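 Steps: dispense DMEM/10% FBS into empty wells; pin in compound or DMSO; measure fluorescence at 485/535 nm. Values are fluorescein equivalents.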
The nature of assay [4]: qHTS assay to test for compound auto fluorescence at 590 nm (red) in HEK293 cell free culture (AID 720683). In outline:
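Cell-free wells of DMEM with 10% FBS received compound, and intrinsic fluorescence was read at excitation/emission 540/590 nm. Values expressed as equivalence to Rose Bengal sodium.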

Assay [5] in a line: qHTS assay to test for compound auto fluorescence at 590 nm (red) in HepG2 cell free culture (AID 720684). Put shortly:
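Rose Bengal sodium served as the reference for red signal. Test compounds were dispensed into serum-containing MEM (10% FBS) without cells, and plates were read at 540/590 nm.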

Assay [6] can be described thus: qHTS assay to test for compound auto fluorescence at 460 nm (blue) in HepG2 cell free culture (AID 720685). Put shortly:
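Cell-free plates of MEM plus 10% FBS received 23 nL compound or DMSO vehicle; blue-channel (405/460 nm) intensity scored against triamterene as reference fluorophore.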

Assay [7] can be described thus: qHTS assay to test for compound auto fluorescence at 535 nm (green) in HepG2 cell free culture (AID 720686).
Assay [8] can be described thus: qHTS assay to test for compound auto fluorescence at 460 nm (blue) in HepG2 cells (AID 720687). Put shortly: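 HepG2 cells in MEM with 10% FBS, attached overnight at 37 C, were exposed to compound or DMSO for 1 hr at 37 C, 5% CO2. Blue fluorescence was read at 405/460 nm, with triamterene as reference fluorophore.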
Assay [9] addresses Glucocorticoid receptor (Homo sapiens) (UniProt P04150). The experiment in a line: qHTS assay to identify small molecule agonists of the glucocorticoid receptor (GR) signaling pathway (AID 720691; active = well fitted activation curve with a large enough effect in the signal ratio in the repeat runs, not every such curve was filed as active; inconclusive = weak or mixed curves, or effect the other way; inactive = no such curve, though single readings can be large or run the other way; the % refers to the signal ratio; note: potency is the fitted concentration of half-maximal effect). As to conditions: GR-bla HeLa, beta-lactamase reporter ratio, 18 h; activation: at 62.4 µM (top of the series) unless noted. In outline:
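Cells: GR-bla HeLa, endogenous GR with stably integrated GRE-beta-lactamase reporter. Treatment 18 h, 37 C, compounds delivered in DMSO. Detection via LiveBLAzer B/G FRET substrate, 2 h RT, fluorescence intensity.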

The target is the same in assay [10]. The experiment in a line: qHTS assay to identify small molecule antagonists of the glucocorticoid receptor (GR) signaling pathway (AID 720692; active = well fitted inhibition curve with a large enough effect in the signal ratio in the repeat runs, not every such curve was filed as active; inconclusive = weak or mixed curves, or effect the other way; inactive = no such curve, though single readings can be large or run the other way; the % refers to the signal ratio; note: potency is the fitted concentration of half-maximal effect). Put shortly: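 Quantitative HTS in antagonist format: HeLa cells expressing endogenous GR and a stably integrated GRE-bla reporter, stimulated with 5 nM dexamethasone (final) alongside test compounds for 18 h.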

Where “and” joins values, the source holds several entries; their conditions need not be identical. Equal entries are not always repeated. Values without a mark were called inactive. Calls of active or inactive are those of the source. Unless noted, calls come from the whole dose curve; as a rule, active = well fitted curve in the direction sought with a large enough effect in the repeat runs; inconclusive = weak or mixed curves; inactive = flat fitted curve, though single readings scatter.

Chain of Glucocorticoid receptor (Homo sapiens) (P04150 whole entry, looked up): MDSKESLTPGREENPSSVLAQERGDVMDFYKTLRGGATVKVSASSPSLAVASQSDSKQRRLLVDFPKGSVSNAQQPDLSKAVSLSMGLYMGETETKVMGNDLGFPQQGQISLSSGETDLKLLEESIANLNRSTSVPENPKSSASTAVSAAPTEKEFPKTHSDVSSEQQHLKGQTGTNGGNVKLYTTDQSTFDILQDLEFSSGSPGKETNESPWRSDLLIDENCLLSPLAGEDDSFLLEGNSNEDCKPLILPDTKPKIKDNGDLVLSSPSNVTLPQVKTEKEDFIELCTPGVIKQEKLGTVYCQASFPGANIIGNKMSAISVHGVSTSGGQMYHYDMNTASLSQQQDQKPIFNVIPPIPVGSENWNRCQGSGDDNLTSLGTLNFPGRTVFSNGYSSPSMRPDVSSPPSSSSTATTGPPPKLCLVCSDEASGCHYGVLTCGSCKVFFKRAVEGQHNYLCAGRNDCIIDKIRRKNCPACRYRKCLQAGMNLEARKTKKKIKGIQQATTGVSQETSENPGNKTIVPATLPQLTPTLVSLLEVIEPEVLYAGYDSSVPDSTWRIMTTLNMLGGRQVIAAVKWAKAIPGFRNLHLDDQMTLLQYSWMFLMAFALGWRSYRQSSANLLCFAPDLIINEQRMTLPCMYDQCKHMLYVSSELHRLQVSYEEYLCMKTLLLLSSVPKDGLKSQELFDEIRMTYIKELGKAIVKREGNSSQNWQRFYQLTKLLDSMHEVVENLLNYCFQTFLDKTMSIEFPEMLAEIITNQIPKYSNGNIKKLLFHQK

Take `CNC[C@H](O)[C@@H](O)[C@H](O)[C@H](O)CO`: the molecule was classed as inactive in assay [1], in [3], in [4], in [5], in assay [7] and in [8]. In addition, the Potency entry in [2] and in [6] was “inactive” in each case.
In the case of `Cc1cc(O)c2c(c1)C(=O)c1cc(O)cc(O)c1C2=O`, the outcome in [1], in assay [3], in [4], in assay [5], in [7] and in [8] was inactive. Also, the Potency entry in assay [2], in assay [6] and in [9] was “inactive” throughout.
Turning to `CC#C[C@]1(O)CC[C@H]2[C@@H]3CCC4=CC(=O)CCC4=C3[C@@H](c3ccc(N(C)C)cc3)C[C@@]21C`, the molecule was classed as inactive in assay [1], in [3], in [4], in assay [5], in [7] and in assay [8]. Also, the Potency entry in [2], in [6] and in [9] was “inactive” throughout.
As for `CCc1ccc(O)cc1`, the result in assay [1], in assay [3], in [4], in assay [5], in assay [7] and in assay [8] was inactive. The Potency entry in assay [2], in assay [6], in [9] and in assay [10] was “inactive” each time.
Turning to `O=[N+]([O-])c1cccc(Cl)c1`, the result in assay [1], in assay [3], in assay [4], in [5], in assay [7] and in [8] was inactive. In addition, the Potency entry in assay [2] and in [6] was “inactive” in each case.
For the molecule `CC(C)(C)C(=O)C1C(=O)c2ccccc2C1=O`, the molecule was classed as inactive in [1], in assay [3], in assay [4], in [5], in assay [7] and in assay [8]. Also, the Potency entry in [2], in assay [6] and in assay [9] was “inactive” in each case.
As for `NCCc1ccc(O)c(O)c1`, the outcome in assay [1], in assay [3], in assay [4], in assay [5], in assay [7] and in assay [8] was inactive. For the same molecule, the Potency result in assay [2] and in assay [6] was “inactive” throughout.
With `COCC(=O)O`, the call in assay [1], in assay [3], in assay [4], in assay [5], in assay [7] and in assay [8] was inactive. The Potency entry in [2], in assay [6], in assay [9] and in assay [10] was “inactive” in each case.
In the case of `Cc1ccc(C)c(C)c1`, the molecule was called inactive in assay [1], in [3], in assay [4], in assay [5], in assay [7] and in assay [8]. Moreover, the Potency entry in assay [2], in assay [6], in assay [9] and in assay [10] was “inactive” each time.
On to `NCc1cccc(CN)c1`, for which the molecule was classed as inactive in assay [1], in assay [3], in assay [4], in assay [5], in assay [7] and in [8]. Further, the Potency result in assay [2], in assay [6], in assay [9] and in assay [10] was “inactive” each time.
Take `CC1(C)O[C@@H]2C[C@H]3[C@@H]4C[C@H](F)C5=CC(=O)CC[C@]5(C)[C@H]4[C@@H](O)C[C@]3(C)[C@]2(C(=O)CO)O1`: the molecule was classed as inactive in assay [1], in assay [3], in assay [4], in [5], in assay [7] and in assay [8]. The Potency entry in assay [2] and in [6] was “inactive” throughout. For the same molecule, the Potency in assay [9] was 18.2 nM [inconclusive] (active) and 3.9 nM (active).
Regarding `O=S(=O)(Oc1ccc(Cl)cc1Cl)c1ccccc1`, the molecule was classed as inactive in assay [1], in [3], in assay [4], in assay [5], in assay [7] and in assay [8]. Also, the Potency entry in [2] and in assay [6] was “inactive” in each case.
For `OCC1CCCO1` (stereo not drawn), the call in assay [1], in [3], in assay [4], in [5], in [7] and in assay [8] was inactive. The Potency result in [2], in assay [6], in assay [9] and in assay [10] was “inactive” throughout.
Consider `CCCCC(CC)COC(=O)CCCCCCCC(=O)OCC(CC)CCCC` (stereo not drawn), for which the outcome in assay [1], in assay [3], in assay [4], in assay [5], in assay [7] and in [8] was inactive. Further, the Potency result in [2], in assay [6], in assay [9] and in [10] was “inactive” each time.
Turning to `CCCCCCCCC`, the call in assay [1], in assay [3], in assay [4], in assay [5], in assay [7] and in [8] was inactive. In addition, the Potency result in [2], in assay [6], in assay [9] and in assay [10] was “inactive” in each case.
As to `NCCNCCNCCNCCN`, the molecule was classed as inactive in assay [1], in assay [3], in assay [4], in assay [5], in assay [7] and in assay [8]. In addition, the Potency entry in assay [2], in [6], in assay [9] and in assay [10] was “inactive” each time.
With `CCCCC(CC)C(=O)OCCOCCOCCOC(=O)C(CC)CCCC` (stereo not drawn), the molecule was classed as inactive in [1], in assay [3], in assay [4], in assay [5], in [7] and in assay [8]. The Potency entry in assay [2], in [6], in [9] and in [10] was “inactive” each time.
Consider `O=Nc1ccc(O)cc1`, for which the call in assay [1], in assay [3], in [4], in [5], in assay [7] and in assay [8] was inactive. Also, the Potency result in assay [2], in assay [6], in [9] and in assay [10] was “inactive” throughout.
With `Cc1cc(NS(=O)(=O)c2ccc(N)cc2)no1`, the call in assay [1], in assay [3], in assay [4], in assay [5], in assay [7] and in assay [8] was inactive. Besides, the Potency entry in [2], in [6], in assay [9] and in assay [10] was “inactive” throughout.
`ClC1=C(Cl)C(Cl)(Cl)C(Cl)=C1Cl`: the result in [1], in [3], in assay [4], in [5], in [7] and in [8] was inactive. Further, the Potency entry in [2], in assay [6] and in [9] was “inactive” each time. The Potency in assay [10] is 13.8 µM (active).
For the molecule `CCCCCCCCCC(=O)O`, the result in assay [1], in assay [3], in [4], in assay [5], in assay [7] and in assay [8] was inactive. For the same molecule, the Potency result in assay [2], in assay [6], in [9] and in [10] was “inactive” in each case.
Take `O=C(O)c1cc(-c2ccccc2)nc2ccccc12`: the call in assay [1], in [3], in assay [4], in assay [5], in [7] and in assay [8] was inactive. In addition, the Potency result in assay [2], in [6], in [9] and in assay [10] was “inactive” each time.
Take `CCCCCCC(C)(C)S`: the result in [1], in assay [3], in assay [4], in [5], in assay [7] and in assay [8] was inactive. Besides, the Potency entry in assay [2], in assay [6], in [9] and in [10] was “inactive” throughout.

(Values after PubChem BioAssay (Tox21).)
